Laboratory results taken from PubChem BioAssay.
Active and inactive are the calls of the source.

Key:
[1] = system: Plasmodium falciparum Sir2 (PF13_0152, Sir2A); test: pfSir2 binders on small-molecule microarrays, primary screen, biochemical, small-molecule microarray, 635 nm fluorescence (AID 1098); settings: small-molecule microarray binding, fluorescence 635 nm; higher = more signal;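 note: score merges spot fluorescence intensity with its signal-to-noise ratio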
[2] = small-molecule microarray binders of probe aDKK1, primary screen, biochemical, biotinylated probe, 635/667 nm fluorescence (AID 1099); settings: higher = more signal;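 note: score merges 667nm spot fluorescence with signal to noise across triplicate slides; reference of the scale not given here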
[3] = small-molecule microarray binders of probe aCHRDL2, primary screen, biochemical, biotinylated probe, 635/667 nm fluorescence (AID 1100); settings: higher = more signal
[4] = splicing luciferase reporter signal modulators, primary screen, spliceosome inhibition project, cell-based, HEK293, splice +/- reporter (AID 1101); settings: luminescence, 24 h, higher = more signal, called active from +8 up or from −8 down;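 note: HEK293 cells carrying a splicing-competent luciferase reporter gene; test concentration not given here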
[5] = biological target: Fibroblast growth factor 10 (Homo sapiens) (UniProt O15520); test: FGF10 binders on small-molecule microarrays, primary screen, biochemical, small-molecule microarray, 635 nm fluorescence (AID 1102); settings: FGF10 binding, fluorescence 635 nm, higher = more signal
[6] = system: glycogen synthase kinase-3 (GSK3A per assay name; protocol says GSK3B); test: GSK3 binders on small-molecule microarrays, primary screen, biochemical, small-molecule microarray, 635 nm fluorescence, GSK3A (AID 1103); settings: small-molecule microarray binding, fluorescence 635 nm; higher = more signal; note: the record names both GSK3A and GSK3B
[7] = biological target: Epidermal growth factor receptor (Homo sapiens) (UniProt P00533); test: EGFR binders on small-molecule microarrays, primary screen, biochemical, small-molecule microarray, 635 nm fluorescence (AID 1104); settings: EGFR binding, higher = more signal;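 note: score merges 667 nm emission intensity with spot signal to noise over triplicate slides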
[8] = biological target: Follistatin-related protein 3 (Homo sapiens) (UniProt O95633); test: FSTL3 binders on small-molecule microarrays, primary screen, biochemical, small-molecule microarray, 635 nm fluorescence (AID 1105); settings: FSTL3 binding, higher = more signal;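 note: score merges emission near 667 nm and signal to noise per printed spot across three slides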
[9] = biological target: Dickkopf-related protein 1 (Homo sapiens) (UniProt O94907); test: DKK1 binders on small-molecule microarrays, primary screen, biochemical, small-molecule microarray, 635 nm fluorescence scan (AID 1106); settings: DKK1 binding, higher = more signal;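 note: score merges emission near 667 nm with signal to noise over three replicate slides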
[10] = system: Inhibin beta A chain (activin A); test: INHBA (activin A) binders on microarrays, primary screen, biochemical, small-molecule microarray, 635 nm fluorescence scan (AID 1107); settings: small-molecule microarray binding, higher = more signal;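 note: mouse activin A protein probed at 4.33 µg/mL on printed slides; score merges bound-protein fluorescence near 667 nm with spot signal-to-noise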

Epidermal growth factor receptor (Homo sapiens), sequence (P00533 whole entry, looked up): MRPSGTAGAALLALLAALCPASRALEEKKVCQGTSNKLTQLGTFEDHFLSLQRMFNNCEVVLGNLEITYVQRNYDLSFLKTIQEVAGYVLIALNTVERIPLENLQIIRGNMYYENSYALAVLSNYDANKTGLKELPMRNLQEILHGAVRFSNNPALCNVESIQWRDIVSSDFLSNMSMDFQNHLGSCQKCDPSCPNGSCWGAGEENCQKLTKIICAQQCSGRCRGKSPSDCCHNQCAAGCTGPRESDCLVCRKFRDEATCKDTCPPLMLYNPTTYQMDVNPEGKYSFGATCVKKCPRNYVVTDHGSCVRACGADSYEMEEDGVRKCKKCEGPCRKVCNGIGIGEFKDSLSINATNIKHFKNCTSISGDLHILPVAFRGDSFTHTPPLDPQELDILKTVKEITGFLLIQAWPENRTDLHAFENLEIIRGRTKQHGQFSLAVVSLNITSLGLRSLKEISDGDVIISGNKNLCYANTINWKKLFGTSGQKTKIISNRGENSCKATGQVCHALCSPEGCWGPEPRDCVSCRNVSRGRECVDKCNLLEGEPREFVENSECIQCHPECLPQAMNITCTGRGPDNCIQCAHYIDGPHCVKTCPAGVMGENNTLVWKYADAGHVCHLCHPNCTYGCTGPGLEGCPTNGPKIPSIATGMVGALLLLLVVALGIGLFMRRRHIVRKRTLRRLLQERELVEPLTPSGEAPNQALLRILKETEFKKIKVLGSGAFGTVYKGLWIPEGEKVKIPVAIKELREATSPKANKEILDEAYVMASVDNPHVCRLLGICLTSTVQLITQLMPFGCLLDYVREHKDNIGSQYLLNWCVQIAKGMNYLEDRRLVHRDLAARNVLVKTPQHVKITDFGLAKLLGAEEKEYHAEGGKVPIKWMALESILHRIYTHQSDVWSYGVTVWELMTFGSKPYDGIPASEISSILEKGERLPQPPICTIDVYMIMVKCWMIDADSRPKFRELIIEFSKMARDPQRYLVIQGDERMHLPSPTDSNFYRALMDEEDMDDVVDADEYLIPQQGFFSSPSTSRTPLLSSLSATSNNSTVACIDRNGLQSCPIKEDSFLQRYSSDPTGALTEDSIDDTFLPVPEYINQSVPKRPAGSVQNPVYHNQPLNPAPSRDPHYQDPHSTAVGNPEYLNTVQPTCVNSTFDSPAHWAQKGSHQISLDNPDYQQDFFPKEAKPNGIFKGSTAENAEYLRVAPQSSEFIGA
Follistatin-related protein 3 (Homo sapiens), sequence (O95633 whole entry, looked up): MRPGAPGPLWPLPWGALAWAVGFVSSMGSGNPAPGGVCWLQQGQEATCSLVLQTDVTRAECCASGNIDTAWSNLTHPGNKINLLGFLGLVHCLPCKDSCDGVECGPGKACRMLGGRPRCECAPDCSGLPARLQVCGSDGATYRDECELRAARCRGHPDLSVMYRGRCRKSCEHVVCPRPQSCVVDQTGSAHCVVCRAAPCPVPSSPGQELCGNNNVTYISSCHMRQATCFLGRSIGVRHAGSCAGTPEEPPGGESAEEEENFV
Fibroblast growth factor 10 (Homo sapiens), sequence (O15520 whole entry, looked up): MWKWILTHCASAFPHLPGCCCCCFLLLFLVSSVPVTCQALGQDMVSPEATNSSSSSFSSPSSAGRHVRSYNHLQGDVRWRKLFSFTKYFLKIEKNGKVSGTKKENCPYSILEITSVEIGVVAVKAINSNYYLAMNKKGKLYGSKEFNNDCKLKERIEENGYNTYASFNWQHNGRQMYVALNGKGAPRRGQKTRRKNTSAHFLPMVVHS
Dickkopf-related protein 1 (Homo sapiens), sequence (O94907 whole entry, looked up): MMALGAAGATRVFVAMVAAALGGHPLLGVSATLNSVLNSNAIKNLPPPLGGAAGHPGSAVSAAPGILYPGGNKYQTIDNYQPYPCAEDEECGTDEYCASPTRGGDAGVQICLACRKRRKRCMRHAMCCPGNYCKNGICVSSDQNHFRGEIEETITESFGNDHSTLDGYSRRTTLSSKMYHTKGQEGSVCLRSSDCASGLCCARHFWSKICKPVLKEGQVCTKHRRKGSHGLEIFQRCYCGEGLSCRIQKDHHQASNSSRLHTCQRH

Row | SMILES | composite z-score [1] | composite z-score [2] | composite z-score [3] | z-score [4] | composite z-score [5] | composite z-score [6] | composite z-score [7] | composite z-score [8] | composite z-score [9] | composite z-score [10]
1 | Cn1cccc1C(O)C1C=CC2C(=O)NC(=O)C2N1Nc1ccccn1 (stereo not given) | 0.71 | 0.0275 | 0.0176 | 1.36 (inactive) | -0.121 | -0.0788 | 0.459 | 0.533 | 0.133 | 1.49
2 | COc1ccc([Si](C)(C)[C@@H]2[C@@H](CC(=O)N3CCC[C@H]3CO)O[C@]3(C(=O)N(Cc4cccc(N5CCC5=O)c4)c4ccccc43)[C@H]2C)cc1 | 1.71 | -0.264 | 0.363 | -0.399 (inactive) | 0.118 | 0.773 | 0.144 | 0.7 | 0.726 | 0.245
3 | O=C1[C@H]2[C@H]3[C@H](O)[C@H](O)CC(=NO[C@@H]4O[C@H](CO)[C@@H](O)[C@H](O)[C@H]4O)[C@@H]3CC[C@H]2C(=O)N1Cc1ccc2c(c1)OCO2 | 0.456 | -0.174 | -0.576 | 0.0977 (inactive) | 0.422 | 0.708 | 0.4 | 0.521 | 0.921 | -0.292
4 | O=C1[C@H]2[C@H]3[C@H](O)[C@H](O)CC(=NOC[C@@H](O)COCc4ccco4)[C@H]3CC[C@H]2C(=O)N1c1cccc(Oc2ccccc2)c1 | 0.846 | -0.317 | 0.166 | -0.716 (inactive) | -0.86 | -0.686 | -0.249 | -0.65 | -0.547 | 0.624
5 | COC(=O)[C@H](C)NC(=O)CCC1CC(OC(=O)NCc2cccc3ccccc23)CC2(CCCC(COC(=O)NCCc3ccc(Cl)cc3)O2)O1 (stereo not given in full) | -0.0744 | -0.299 | -0.444 | -0.875 (inactive) | 0.794 | 0.69 | 0.381 | 0.494 | 0.302 | -0.131
6 | CC(=O)OC[C@H]1O[C@@H](ON=C(C)CCN2CCc3nc(-c4ccccc4)c(-c4ccccc4)cc3C2)[C@H](OC(C)=O)[C@@H](OC(C)=O)[C@@H]1OC(C)=O | 0.625 | -0.119 | -0.413 | 0.522 (inactive) | 0.917 | 1.22 | 0.525 | 0.979 | 0.525 | -0.0877
7 | COC(=O)[C@@H]1CCCN1C(=O)[C@@H](C)CO | 0.42 | -0.0908 | -0.445 | -0.74 (inactive) | 0.601 | 1.24 | 0.524 | 0.592 | 0.547 | -0.198
8 | CO[C@H]1O[C@H](CO)[C@@H](OC(=O)Nc2ccc(C#N)cc2)[C@H](OC(=O)c2cc3ccccc3[nH]2)[C@H]1OC(=O)c1cc2ccccc2[nH]1 | 1.19 | 0.149 | 0.19 | -0.561 (inactive) | 0.747 | 1.16 | 0.119 | 0.588 | 0.295 | 0.354
9 | CCCNC(=O)[C@@H]1c2ccccc2C(=O)N(c2ccc(C)cn2)[C@H]1c1ccc(CO)cc1 | 1.78 | 0.662 | 0.733 | 1.12 (inactive) | -0.584 | -0.503 | -0.327 | -1.06 | -0.537 | 1.14
10 | O=C(NN=C1C[C@@H](O)[C@@H](O)[C@@H]2[C@@H]3C(=O)N(c4cccc(Oc5ccccc5)c4)C(=O)[C@@H]3CC[C@@H]12)OCc1ccccc1 | 0.0165 | 0.182 | 0.548 | 0.538 (inactive) | 0.353 | -0.54 | 0.152 | -0.112 | 0.155 | 0.229
11 | CO[C@H]1COC(=O)[C@H](C)NC(=O)[C@@H](C)COC(=O)CC=C[C@@H]1C | 1.38 | -0.369 | -0.786 | -0.794 (inactive) | 0.63 | 0.857 | 0.767 | 0.0078 | 0.829 | -0.249
12 | NCCCCCNC(=O)[C@@H]1C[C@@H]2C(=O)N3CCC[C@H]3C(=O)N2[C@@H]1c1cccc(OCCO)c1 | 0.963 | 1.61 | 0.948 | -0.298 (inactive) | 0.506 | 0.821 | 0.515 | 0.984 | 1.17 | 1.63
13 | CCCCCCc1nc(CCCc2cc3c(c(CCCCCC)n2)[Si](C(C)C)(C(C)C)O[C@H]3c2ccccc2)cc2c1[Si](C(C)C)(C(C)C)O[C@H]2c1ccccc1 | -0.509 | -0.259 | -0.21 | -1.11 (inactive) | 0.0736 | -0.401 | 0.123 | 0.0624 | 0.476 | 0.656
14 | COCCNC(=O)OCC1CCCC2(CC(OC(=O)NCCc3ccc(F)cc3)CC(CCC(=O)N[C@@H](C)C(=O)OC)O2)O1 (stereo not given in full) | 1.16 | -0.115 | -0.273 | -1.09 (inactive) | 0.842 | 1.26 | 0.601 | 1.22 | 0.932 | 0.415
15 | Cn1c(=O)n2n(c1=O)[C@H]1[C@H](O)[C@@H]3O[C@@H]3C(=NOC[C@@H](O)COCc3ccco3)[C@H]1CC2 | 0.608 | -0.198 | -0.505 | -0.695 (inactive) | 0.131 | 0.698 | 0.475 | 0.541 | 0.0999 | 0.0409
